Screening results as filed in PubChem BioAssay.
14-3-3 PPI: alters human 14-3-3 gamma binding to Raf peptide. P61981. FP, 14-3-3gamma / TMR-pS259-Raf peptide binding. inhibition, % at 40 µM. actives 0.19% (n = 160,000); in the data active = inhibition above about 30%;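 note: 0% = protein plus tracer without compound and 100% = blank with tracer alone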
Target sequence (P61981 whole entry, looked up): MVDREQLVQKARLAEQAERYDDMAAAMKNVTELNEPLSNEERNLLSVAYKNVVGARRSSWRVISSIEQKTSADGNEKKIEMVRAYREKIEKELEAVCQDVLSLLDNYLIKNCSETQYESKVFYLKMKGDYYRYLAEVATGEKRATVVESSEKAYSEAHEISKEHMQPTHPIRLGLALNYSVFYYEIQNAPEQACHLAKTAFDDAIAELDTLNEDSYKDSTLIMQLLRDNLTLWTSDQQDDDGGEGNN
The depositor's hits bear a star; + = active, no number. This excerpt belongs to a sample that is enriched for hits.

SMILES | 14-3-3 PPI
CCOc1ccc(-c2nc3cc(N=Cc4cc([N+](=O)[O-])ccc4O)ccc3o2)cc1 | -7
COCCCNC(=O)c1c[nH]c2ccc(S(=O)(=O)N(C)c3c(C)cccc3C)cc2c1=O | -10
O=C(O)CCCNc1cc(N2CCCCCC2)c2noc3c2c1C(=O)c1ccccc1-3 | 67*
COc1cc2c(cc1OC)C(COc1ccccc1OC)N(C(=O)c1ccc(F)cc1)CC2 (stereo not drawn) | -2
N#Cc1c(SCC(=O)OCc2ccccc2)nc2c(c1-c1ccccc1)CCCC2 | -13
CC(=O)Oc1ccc(C(=O)Nc2cc(C)ccn2)cc1 | 3
Cc1ccccc1-n1c(Cc2ccc(Cl)cc2)n[nH]c1=S | 2
c1ccc2c(Nc3ccc4c(c3)OCO4)c3c(nc2c1)CCCC3 | -4
Cc1ccc(NC(=O)c2c(C)nc3sc(C(=O)NCc4ccco4)c(N)c3c2-c2ccc(C)o2)c(C)c1 | -11
O=C1c2ccccc2C(=O)c2c(I)cccc21 | 3
CCN1CCN(CCCNC(=O)c2cc3cc4ccc(C)cc4nc3o2)CC1 | -9
O=[N+]([O-])c1cccc(C=Nc2c(-c3ccco3)nc3ccccn23)c1O | 0
CCOC(=O)C1Nc2ccc(C(=O)O)cc2C2C=CCC12 (stereo not drawn) | -82
CCOC(=O)C1=C(C)NC(C)=C(C(=O)OCC)C1c1ccc(-c2ccccc2Cl)o1 | -19
COc1ccc(Br)cc1C1Nc2ccc(Br)cc2-c2nnc(SC)nc2O1 (stereo not drawn) | -173
CC1(O)N(CCCCCC(=O)O)C(=O)OC12CCCCC2 (stereo not drawn) | -3
O=C1c2ccccc2C(=O)c2c1ccc1c(=O)o[nH]c21 | 73*
Nc1c(C(=O)NCc2cccc(Cl)c2)sc2nc(-c3cccs3)ccc12 | -26
CCOc1ccc(N2C(=O)C3C(c4ccc(C(=O)OC)cc4)NN(C(=O)c4cccc(Br)c4)C3C2=O)cc1 (stereo not drawn) | -82
c1csc(CNCc2cccs2)c1 | -23
O=[N+]([O-])c1ccc(-c2nc(Nc3ccc(Br)cc3)c3ccccc3n2)cc1 | 6
CCOC(=O)CN=C1CC(C)(C)CC2=C1Sc1ncnc(OC)c1N2 | 81*
Oc1ccc(N=Cc2ccc(OCc3ccccc3)cc2)cc1 | 35*
O=C(Oc1ccc(C2CCCCC2)cc1)c1ccccc1F | 31*
O=C(COc1ccc2c(c1)C(=O)CC1(CCCCC1)O2)NCc1ccccc1 | -1
SMILES | 14-3-3 PPI
Fc1ccc(-c2cnc3ccccc3n2)cc1 | -9
COC(=O)c1ccc2c(c1)SC1=C(CCCC1=O)N2 | 33*
Cc1cc([N+](=O)[O-])ccc1NC(=O)c1ccc(I)cc1 | -12
CCc1cccc(NC(=O)Cn2c(=O)n(Cc3ccc4c(c3)OCO4)c(=O)c3ccccc32)c1 | -3
Cc1ccc(-c2c(C(=O)Nc3ccc(N(C)C)cc3)oc(=O)c3ccccc23)cc1 | 39*
O=C(Nc1cccc(O)c1)c1nn2c(c1Br)NC(c1ccc(Br)cc1)CC2C(F)(F)F (stereo not drawn) | -12
CCc1ccc(NS(=O)(=O)c2ccc3c(c2)CC(C)N3C(C)=O)cc1 (stereo not drawn) | -11
CC(=O)OCCNc1ccc2noc3c2c1C(=O)c1ccccc1-3 | +
COc1ccc(OC)c(NC(=O)CCN2CCCC(C)C2)c1 (stereo not drawn) | 35*
O=C1c2cccc(Cl)c2C(=O)c2c1cccc2N1CCOCC1 | 4
O=C(CCNC(=O)c1ccc(Br)o1)NCc1ccccc1Cl | 1
CCOC(=O)c1nn(-c2ccc(Cl)cc2)c(=O)c2c(NC(=O)CC3CCCCC3)scc12 | -4
CC(=O)Nc1sc2c(c1C(=O)Nc1ccccc1C)CCCCC2 | 3
O=S(=O)(N=C(Nc1cccc2ccccc12)c1ccccc1)c1ccc(Br)cc1 | -2
O=C1c2ccccc2-c2c(NC3CCCCC3)c(=O)[nH]c3cccc1c23 | +
O=C(NCc1cccnc1)c1cc2nc(-c3ccco3)cc(C(F)(F)Cl)n2n1 | 2
Cc1nnc(N2C(=O)C(O)=C(C(=O)c3cccs3)C2c2cccc(Oc3ccccc3)c2)s1 (stereo not drawn) | -44
COC(=O)Cn1nc2c3c(cccc31)C(=O)c1ccccc1-2 | -11
O=C(NC(=O)N1CCN(c2ccccc2F)CC1)c1ccccc1 | 2
O=C(O)c1cc(-c2ccc(F)cc2)nc2ccccc12 | 2
O=C(C[n+]1ccc2ccccc2c1)c1ccc2c(c1)Cc1ccccc1-2 | -24
CCSC1(SCC)N=C(N)C2(C#N)C(c3ccccc3)NC(C)=C(C)C12C#N (stereo not drawn) | -6
CCc1ccc(-n2c(N)c(C(N)=O)sc2=S)cc1 | -1
Cc1ccccc1-c1nc2cc(N=Cc3cc(Cl)cc([N+](=O)[O-])c3O)ccc2o1 | -6
CCCCCn1c(=S)[nH]c2ccc(Br)cc2c1=O | -1
SMILES | 14-3-3 PPI
O=C(Nc1c2c(nn1-c1cccc(Cl)c1)CS(=O)(=O)C2)c1cc(Cl)ccc1[N+](=O)[O-] | 6
CCCSc1nnc2c(n1)OC(C1CC=C(C)CC1C)Nc1ccccc1-2 (stereo not drawn) | 6
O=C1c2ccccc2C(=O)c2c1ccc(C(=O)N1CCCC1)c2NCCO | -244
O=C(Cn1cc2c(n1)CCCC2)NCc1ccccn1 | 67*
CCSc1nnc2c(n1)OC(c1ccc(OC3CCCC3)cc1)Nc1ccccc1-2 (stereo not drawn) | 26
O=C(c1ccc(F)cc1)c1cccnc1 | 66*
CC1(C)CC(=S)C=C(N2CCCCC2)C1 | 125*
Cc1ccc(C2=NN(CC(=O)NCc3ccc4c(c3)OCO4)C(=O)CC2)cc1 | -18
COc1ccc2c3c(cccc13)OCC2=O | -4
Cc1ccc(N(CCCN2C(=O)c3cccc4cccc(c34)C2=O)C(=O)c2cccc([N+](=O)[O-])c2)cc1 | 5
O=C(CSc1nccn1-c1cccc(Cl)c1)N1CCc2ccccc21 | -2
COc1ccc(-c2nn(C)c3sc(C(=O)NCCc4ccc(Cl)cc4)cc23)cc1OC | -7
O=C(O)C1Cc2c([nH]c3ccccc23)C(c2c[nH]c3ccccc23)N1 (stereo not drawn) | -12
CSc1nnc2c3ccccc3n(Cc3ccccc3)c2n1 | -7
COc1cc(OC)cc(C(=O)N2c3ccccc3C(C)(c3ccccc3)CC2(C)C)c1 (stereo not drawn) | 2
COCCn1c(=O)[nH]c2cc(C(=O)NCc3ccco3)ccc2c1=O | -2
CCCSc1nnc2c(n1)OC(C=Cc1ccco1)Nc1ccc(Br)cc1-2 (stereo not drawn) | 58*
O=C(NCCCN1CCN(c2cccc(Cl)c2)CC1)C1CCC(Cn2c(=O)[nH]c3ccsc3c2=O)CC1 (stereo not drawn) | 0
Cc1nn(C(C)(C)C)c(OC(=O)C(C)Oc2ccccc2)c1Sc1ccccc1[N+](=O)[O-] (stereo not drawn) | 1
O=C(OCC1C(COC(=O)c2ccccc2Cl)C1(Cl)Cl)c1ccccc1Cl (stereo not drawn) | 2
COc1ccc(C(=O)Nc2ccc(NC(=O)c3ccc(C(C)(C)C)cc3)cc2)cc1OC | 3
CCS(=O)(=O)N1N=C(c2ccc(NS(C)(=O)=O)cc2)CC1c1ccc(C)cc1 (stereo not drawn) | -212
CC(=O)N1c2c(cc(Br)cc2S(=O)(=O)NC2CCCCC2)CC1C (stereo not drawn) | -10
Cc1ccc(C(=O)NCC(C)(C)O)cc1 | 67*
CC(=O)Nc1ccc(S(=O)(=O)N2CCCCC2c2cccnc2)cc1 (stereo not drawn) | -4
